Source: PubChem (several laboratories)
Compounds with a hit are over-represented: about 2.9% of the library has one in this group of screens.
MEKK3 PB1 HTS: MEKK3-MEK5 PB1 interaction, increase or decrease | binding response (% of control), % at 10 µM | AID 1529 | bead-based flow cytometry, Alexa488-MEK5 binding to MEKK3; actives lie on both sides; 0 = blocked by unlabeled MEK5, 100 = vehicle | actives 1.4% (n = 290,000);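 active = binding response more than 3 SD above or below the average of its plate-row segment, actives on both sides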;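 note: Alexa488 bead fluorescence after subtracting the streptavidin-only scavenger bead signal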
DNA FID counter: counter-screen for HCV NS3 helicase inhibitors: DNA intercalator displacement | DNA fluorescent intercalator displacement, fluorescence | inhibition, % at 7.9 µM | actives 0.17% (n = 290,000) | AID 1845; in the data active = inhibition above about 37%;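 note: higher means more ethidium bromide displaced from hairpin DNA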
MEKK2 WT-MEK5: raises or lowers MEK5 binding to wildtype human MEKK2 PB1 domain; Q9Y2U5; bead flow cytometry, Alexa488-MEK5 binding to MEKK2 WT; actives lie on both sides; binding response (% of control), % at 10 µM; actives 1.1% (n = 290,000); AID 1531; in the data active = binding response below about 67% or above about 130%
MEKK2mut PB1 HTS: signal of MEK5 binding to mutant human MEKK2 PB1 domain | percent response, % at 10 µM | actives 0.35% (n = 290,000) | bead flow cytometry, Alexa488-MEK5 binding to MEKK2 mutant | AID 1530; in the data active = percent response above about 24%, passing the limit was not always enough
dFosB activator: activators of mouse delta FosB homodimer; P13346; purified delta FosB, TAMRA-CDK5 oligo fluorescence polarization; percent of positive-control signal above neutral wells; activation, % at 25 µM; actives 0.99% (n = 340,000);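 active = mean activation above about 17%, with every replicate also reaching it, limit read from the data, passing the limit was not always enough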
Target sequence (P13346 whole entry, looked up): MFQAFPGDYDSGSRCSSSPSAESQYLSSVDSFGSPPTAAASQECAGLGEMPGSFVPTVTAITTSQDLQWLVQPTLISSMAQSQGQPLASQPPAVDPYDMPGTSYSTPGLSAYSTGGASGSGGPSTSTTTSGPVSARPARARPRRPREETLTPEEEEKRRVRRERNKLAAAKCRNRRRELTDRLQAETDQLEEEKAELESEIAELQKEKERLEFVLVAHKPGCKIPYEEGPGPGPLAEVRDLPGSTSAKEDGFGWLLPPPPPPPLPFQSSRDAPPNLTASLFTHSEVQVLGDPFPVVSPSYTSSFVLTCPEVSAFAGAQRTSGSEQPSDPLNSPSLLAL
Large screens that a line does not name were inactive; [ ] = another dose, or the depositor's remark.

CCn1c2ccccc2c2cc(NC(=O)COC(=O)c3cc(S(N)(=O)=O)c(Cl)cc3Cl)ccc21	none
O=C(Oc1ccccc1N1C(=O)C2CCCCC2C1=O)c1ccccc1 (stereo unspecified)	none (no result: MEKK3 PB1 HTS, MEKK2 WT-MEK5, MEKK2mut PB1 HTS)
CN(CC(=O)NCc1ccccn1)S(=O)(=O)c1ccccc1	none
O=[N+]([O-])c1ccccc1N(S(=O)(=O)c1ccccc1)S(=O)(=O)c1ccccc1	none (no result: MEKK3 PB1 HTS, DNA FID counter, MEKK2 WT-MEK5, MEKK2mut PB1 HTS)
CCOC(=O)c1cnc2c(ccc3ccccc32)c1NCCN(C)C	DNA FID counter 46
COc1ccc(OC)c(Nc2nc(NCCO)c3ccccc3n2)c1	DNA FID counter 37.7, dFosB activator 30.8
Cc1cccc(NS(=O)(=O)c2cccs2)c1	none
COc1ccc(NC(=O)NNC(=O)COc2ccc3cc(Br)ccc3c2)c(OC)c1	dFosB activator 82
CC(C)CC(=O)NC(=S)N(Cc1ccccc1)Cc1ccccc1	MEKK3 PB1 HTS 148.0
O=C(Nc1ccc(Nc2ccncc2)cc1)c1ccc(Nc2ccnc3ccc([N+](=O)[O-])cc23)cc1	MEKK3 PB1 HTS 61.0[inhibitor], DNA FID counter 38.9, MEKK2 WT-MEK5 72.0[inhibitor], dFosB activator inconclusive
COc1cccc(/C=C/C(=O)NCc2cn3cc(Cl)ccc3n2)c1	dFosB activator 17
O=C(N/N=C/c1cccs1)c1cccc(NC(=O)c2ccc(Cl)cc2)c1	MEKK3 PB1 HTS 132 (no result: dFosB activator)
Cc1ccc(S(=O)(=O)N2CCOCC2)cc1NC(=O)COC(=O)/C=C/c1ccc(F)cc1	dFosB activator 81 (no result: MEKK3 PB1 HTS, DNA FID counter, MEKK2 WT-MEK5, MEKK2mut PB1 HTS)
CC1CCN(Cc2c(C(=O)N/N=C/c3ccccc3O)nnn2-c2nonc2N)CC1	dFosB activator 21
Cc1ccc(C)c(N2CCN(C(=O)Cn3ncc4c([nH]c5ccc(C)cc54)c3=O)CC2)c1	none
COc1ccccc1C(=O)COC(=O)CCNS(=O)(=O)c1ccc(C)c(C)c1	none (no result: MEKK3 PB1 HTS, DNA FID counter, MEKK2 WT-MEK5, MEKK2mut PB1 HTS)
CCN(CC)CCN(CC(=O)Nc1c(C)cc(C)cc1C)C(=O)c1ccccc1	none
CC(C)(C)C(=O)/C=c1\s/c(=C\c2ccc(-c3ccc([N+](=O)[O-])cc3)o2)c(=O)n1CC(=O)NC(N)=O	MEKK2 WT-MEK5 241, MEKK2mut PB1 HTS 396
CO/N=C/NC(=O)c1c(OC)ccnc1Oc1ccc(F)cc1	DNA FID counter 71
O=c1cc(-c2ccc(O)c(-c3c(O)cc(O)c4c(=O)cc(-c5ccc(O)cc5)oc34)c2)oc2cc(O)cc(O)c12	dFosB activator 18.0
O=C(Nc1ccccc1)c1cc(S(=O)(=O)N2CCCCC2)ccc1N1CCOCC1	none (no result: MEKK3 PB1 HTS, DNA FID counter, MEKK2 WT-MEK5, MEKK2mut PB1 HTS)
CCN1CCN(CCCNC(=O)c2ccc3c(c2)NC(=O)/C(=C\c2cccc(C)c2)S3)CC1	MEKK2 WT-MEK5 165
COc1cccc2c1OCC(CN1CCN(CCC(C)C)C(CCO)C1)=C2 (stereo unspecified)	none
Cc1ccc(N(CC(=O)Nc2ccccc2C(=O)NCc2ccco2)S(=O)(=O)c2ccccc2)cc1C	MEKK2mut PB1 HTS 29
O=C(CN1CCCC1)Nc1ccc(-c2nc3cc(NC(=O)CN4CCCC4)ccc3o2)cc1	DNA FID counter 47
COC(=O)N/N=C1\CCCc2c(C)cc(C)cc21	none
O=C(NNc1ccc(Cl)cc1)c1sccc1Cl	none
COc1ccc2c(c1)[nH]c1c(=O)n(/N=C/c3ccc(OC)c(CN4CCCCC4)c3)cnc12	dFosB activator 74
C=CCn1c(C)cc(C(=O)COC(=O)CNC(=O)c2ccccc2)c1C	none
CCN(CC)CCn1c(NS(=O)(=O)c2ccc(C)cc2)nc2ccccc21	none (no result: MEKK3 PB1 HTS, DNA FID counter, MEKK2 WT-MEK5, MEKK2mut PB1 HTS)
Cc1ccc(C)c(N2CCN(CCCNC(=O)Cn3cccc3C(=O)c3ccccc3C)CC2)c1	DNA FID counter 37.9
CCn1c2ccccc2c2cc(CNCCCN3CCOCC3)ccc21	DNA FID counter 46.9
Cc1ccc(Nc2cc(C)c3c(O)cccc3n2)cc1C	dFosB activator 38.5
Cc1nnn(-c2nonc2N)c1C(=O)N/N=C/c1ccccc1O	dFosB activator 104
Fc1ccc(-c2cc3nc(-c4ccccc4)cc(N4CCN(CCN5CCOCC5)CC4)n3n2)cc1	dFosB activator 19.7
CC1(C)NC(=O)N(CC(O)CN2C(=O)CCC2=O)C1=O (stereo unspecified)	none
COc1ccc(S(=O)(=O)Nc2ccccn2)cc1C(=O)Nc1ccccc1	none
COc1ccc(CN2CCN(Cc3cccc(F)c3)CC2)cc1OC	none
COc1ccc(CC(=O)Nc2ccc(C(C)=O)cc2)cc1	MEKK3 PB1 HTS inconclusive, MEKK2 WT-MEK5 inconclusive
O=C(CN1C(=O)/C(=C\c2cccc(Br)c2)Oc2ccccc21)NCC1CCCO1 (stereo unspecified)	none
O=[N+]([O-])c1ccc(N/N=C/c2ccc[nH]2)cc1	MEKK2 WT-MEK5 -1.0
CC(C)=CCCC(C)CN1CCC(O)CC1 (stereo unspecified)	none
Cc1cccc(NC(=O)CCS(=O)(=O)c2ccc(Cl)cc2)c1	none
CCN(CC)C(=O)[C@H]1C[C@H](CC(=O)NC/C=C(\C)CCC=C(C)C)C(=O)N2CCc3c([nH]c4cc(CCC(=O)N(C)C)ccc34)[C@]12C	none (no result: MEKK3 PB1 HTS, DNA FID counter, MEKK2 WT-MEK5, MEKK2mut PB1 HTS)
COc1cccc(NC(=O)NC2(C(=O)N3CCN(C)CC3)CCCCC2)c1	none
CN1CCN(C(=S)c2ccc(OCC(=O)Nc3cccc(C(F)(F)F)c3)cc2)CC1	none
COc1cccc(-n2c(SCC(=O)NCC3CCCO3)nc3c(c2=O)SCC3)c1 (stereo unspecified)	none
COc1ccccc1Nc1nc(NCCO)c2ccccc2n1	none (no result: dFosB activator)
COc1ccc(-n2nc(C(=O)NCC(=O)Nc3cc(OC)c(OC)c(OC)c3)c3ccccc3c2=O)cc1Cl	dFosB activator 21
Cc1ccc2nc(-c3cccc(NS(C)(=O)=O)c3)cc(-c3ccccc3)c2c1	none
COc1ccc(NC(C)c2ccccc2)cc1 (stereo unspecified)	none
COCCCNc1nc2cc(OC)c(OC)cc2c2nc(-c3ccccc3)nn12	none
O=[N+]([O-])c1ccc(/C=C/c2ccncc2)cc1	MEKK2 WT-MEK5 -2.0[inhibitor]
COc1ccc(Nc2nc(N3CCCC3)nc3ccccc23)c(OC)c1	dFosB activator 38.7
O=c1c2cn(Cc3ccc(F)cc3)c3ccccc3c-2nn1Cc1ccc(F)cc1	none
COc1ccc2c(C)cc(SCC(=O)Nc3cc(C(N)=O)cc(C(N)=O)c3)nc2c1	dFosB activator 68
CC(C)=CCC/C(C)=C/CCC(C)NCCN1CCNCC1 (stereo unspecified)	MEKK2 WT-MEK5 224.0, MEKK2mut PB1 HTS 48.0 (no result: dFosB activator)
Cc1cccn2c(=O)c3cc(C(=O)NC4CCCC4)c(=N)n(CCCN4CCOCC4)c3nc12	DNA FID counter 41.4
CCCN1CCC(=O)N(CCSc2ccccc2)CC1	none
Cn1nnnc1SCC(=O)Nc1nc2c(F)c(F)c(F)cc2s1	none (no result: MEKK3 PB1 HTS, DNA FID counter, MEKK2 WT-MEK5, MEKK2mut PB1 HTS)
CCCCCCCN1CCC(=O)N([C@H](CO)CC(C)C)CC1	none
COc1ccc(-n2nc(C(=O)NCC(=O)NCc3ccc(F)cc3)c3ccccc3c2=O)cc1OC	dFosB activator 126
